Of roughly 8,800 targets only a part is listed; those with a hit were picked by preference. About 0.5% of all pairs of compound and target were hits.
Assays:
Test in all cases: log2 fold change, soluble protein after heating vs DMSO (PISA); higher = thermal stabilisation; K562 lysate, 10 uM; active = over 0.2 and 3.5 SD of the protein, either way, in both replicates (recomputed)
lapatinib = compound: CS(=O)(=O)CCNCc1ccc(-c2ccc3ncnc(Nc4ccc(OCc5cccc(F)c5)c(Cl)c4)c3c2)o1 [lapatinib]
Method in brief: (§1)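 Soluble protein was defined as the supernatant remaining after 21,000xg for 90 min, following pooling of heated aliquots and adjustment to 0.5% NP-40 at 4°C. Before that, crude K562 extract at 1 mg/mL protein in PBS pH 7.4 with 1 mM MgCl2 was treated with 10 μM compound for 30 min and heated for 3 min across 48°C-58°C. Quantification used TMTpro 16plex LC-MS/MS with channel sums equalised, and values are log-two fold changes in thermal stability relative to solvent controls from duplicates.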

pictilisib = compound: CS(=O)(=O)N1CCN(Cc2cc3nc(-c4cccc5[nH]ncc45)nc(N4CCOCC4)c3s2)CC1 [pictilisib]
Method in brief: as §1

crizotinib = compound: C[C@@H](Oc1cc(-c2cnn(C3CCNCC3)c2)cnc1N)c1c(Cl)ccc(F)c1Cl [crizotinib]
Method in brief: as §1

[1] = compound: C[C@H](C1=CC=C(C=C1)C(=O)NC2=C3C=CNC3=NC=C2)N
Method in brief: as §1

duvelisib = compound: C[C@H](Nc1ncnc2nc[nH]c12)c1cc2cccc(Cl)c2c(=O)n1-c1ccccc1 [duvelisib]
Method in brief: as §1

gandotinib = compound: Cc1cc(Nc2cc(CN3CCOCC3)c3nc(C)c(Cc4ccc(Cl)cc4F)n3n2)n[nH]1 [gandotinib]
Method in brief: as §1

tozasertib = compound: Cc1cc(Nc2cc(N3CCN(C)CC3)nc(Sc3ccc(NC(=O)C4CC4)cc3)n2)n[nH]1 [tozasertib]
Method in brief: as §1

doramapimod = compound: Cc1ccc(-n2nc(C(C)(C)C)cc2NC(=O)Nc2ccc(OCCN3CCOCC3)c3ccccc23)cc1 [doramapimod]
Method in brief: as §1

bafetinib = compound: Cc1ccc(NC(=O)c2ccc(CN3CC[C@H](N(C)C)C3)c(C(F)(F)F)c2)cc1Nc1nccc(-c2cncnc2)n1 [bafetinib]
Method in brief: as §1

[2] = compound: Cc1cccc(CC(=O)N2CCc3c2ccc(-c2cn(C)c4ncnc(N)c24)c3F)n1
Method in brief: as §1

Measured: log2 fold change

REL isoform 2 (UniProt Q04864)
active: [1] 0.32
inactive: lapatinib 0.014 | pictilisib 0.005 | crizotinib -0.025 | duvelisib 0.001 | gandotinib 0.074 | tozasertib 0.052 | doramapimod 0.023 | bafetinib -0.04 | [2] -0.072

RAB27A (UniProt P51159)
inactive: lapatinib 0.013 | pictilisib -0.008 | crizotinib 0.026 | duvelisib -0.009 | gandotinib -0.081 | tozasertib 0.024 | doramapimod -0.034 | bafetinib 0.038 | [2] -0.054
active: [1] 0.563

RPS6KA3 (UniProt P51812)
inactive: lapatinib -0.089 | pictilisib 0.223 | crizotinib -0.012 | [1] -0.037 | duvelisib -0.016 | gandotinib 0.156 | tozasertib 0.363 | doramapimod -0.057 | bafetinib -0.077 | [2] -0.083

RPS4X (UniProt P62701)
inactive: lapatinib -0.006 | pictilisib 0.009 | crizotinib -0.024 | [1] 0.209 | duvelisib 0.012 | gandotinib -0.038 | tozasertib -0.018 | doramapimod -0.01 | bafetinib -0.008 | [2] -0.04

RBSN (UniProt Q9H1K0)
inactive: lapatinib -0.008 | pictilisib -0.024 | crizotinib -0.012 | [1] -0.032 | duvelisib 0.093 | gandotinib 0.019 | tozasertib 0.13 | doramapimod -0.026 | bafetinib 0.026 | [2] 0.059

RPL27 (UniProt P61353)
active: [1] 0.411
inactive: lapatinib -0.04 | pictilisib 0.008 | crizotinib 0.013 | duvelisib 0.012 | gandotinib -0.098 | tozasertib 0.01 | doramapimod -0.034 | bafetinib -0.033 | [2] -0.118

RETREG2 (UniProt Q8NC44)
inactive: lapatinib -0.051 | pictilisib -0.037 | crizotinib -0.074 | [1] -0.052 | gandotinib -0.052 | tozasertib 0.025 | doramapimod -0.005 | bafetinib -0.141 | [2] 0.122

RPS26P11 (UniProt Q5JNZ5)
active: [1] -0.484 | [2] 0.24
inactive: lapatinib 0.024 | pictilisib -0.008 | crizotinib -0.085 | duvelisib 0.076 | gandotinib 0.147 | tozasertib -0.055 | doramapimod 0.021 | bafetinib -0.072

RANBP2 (UniProt P49792)
Chain of UniProt P49792 (P49792 whole entry, looked up): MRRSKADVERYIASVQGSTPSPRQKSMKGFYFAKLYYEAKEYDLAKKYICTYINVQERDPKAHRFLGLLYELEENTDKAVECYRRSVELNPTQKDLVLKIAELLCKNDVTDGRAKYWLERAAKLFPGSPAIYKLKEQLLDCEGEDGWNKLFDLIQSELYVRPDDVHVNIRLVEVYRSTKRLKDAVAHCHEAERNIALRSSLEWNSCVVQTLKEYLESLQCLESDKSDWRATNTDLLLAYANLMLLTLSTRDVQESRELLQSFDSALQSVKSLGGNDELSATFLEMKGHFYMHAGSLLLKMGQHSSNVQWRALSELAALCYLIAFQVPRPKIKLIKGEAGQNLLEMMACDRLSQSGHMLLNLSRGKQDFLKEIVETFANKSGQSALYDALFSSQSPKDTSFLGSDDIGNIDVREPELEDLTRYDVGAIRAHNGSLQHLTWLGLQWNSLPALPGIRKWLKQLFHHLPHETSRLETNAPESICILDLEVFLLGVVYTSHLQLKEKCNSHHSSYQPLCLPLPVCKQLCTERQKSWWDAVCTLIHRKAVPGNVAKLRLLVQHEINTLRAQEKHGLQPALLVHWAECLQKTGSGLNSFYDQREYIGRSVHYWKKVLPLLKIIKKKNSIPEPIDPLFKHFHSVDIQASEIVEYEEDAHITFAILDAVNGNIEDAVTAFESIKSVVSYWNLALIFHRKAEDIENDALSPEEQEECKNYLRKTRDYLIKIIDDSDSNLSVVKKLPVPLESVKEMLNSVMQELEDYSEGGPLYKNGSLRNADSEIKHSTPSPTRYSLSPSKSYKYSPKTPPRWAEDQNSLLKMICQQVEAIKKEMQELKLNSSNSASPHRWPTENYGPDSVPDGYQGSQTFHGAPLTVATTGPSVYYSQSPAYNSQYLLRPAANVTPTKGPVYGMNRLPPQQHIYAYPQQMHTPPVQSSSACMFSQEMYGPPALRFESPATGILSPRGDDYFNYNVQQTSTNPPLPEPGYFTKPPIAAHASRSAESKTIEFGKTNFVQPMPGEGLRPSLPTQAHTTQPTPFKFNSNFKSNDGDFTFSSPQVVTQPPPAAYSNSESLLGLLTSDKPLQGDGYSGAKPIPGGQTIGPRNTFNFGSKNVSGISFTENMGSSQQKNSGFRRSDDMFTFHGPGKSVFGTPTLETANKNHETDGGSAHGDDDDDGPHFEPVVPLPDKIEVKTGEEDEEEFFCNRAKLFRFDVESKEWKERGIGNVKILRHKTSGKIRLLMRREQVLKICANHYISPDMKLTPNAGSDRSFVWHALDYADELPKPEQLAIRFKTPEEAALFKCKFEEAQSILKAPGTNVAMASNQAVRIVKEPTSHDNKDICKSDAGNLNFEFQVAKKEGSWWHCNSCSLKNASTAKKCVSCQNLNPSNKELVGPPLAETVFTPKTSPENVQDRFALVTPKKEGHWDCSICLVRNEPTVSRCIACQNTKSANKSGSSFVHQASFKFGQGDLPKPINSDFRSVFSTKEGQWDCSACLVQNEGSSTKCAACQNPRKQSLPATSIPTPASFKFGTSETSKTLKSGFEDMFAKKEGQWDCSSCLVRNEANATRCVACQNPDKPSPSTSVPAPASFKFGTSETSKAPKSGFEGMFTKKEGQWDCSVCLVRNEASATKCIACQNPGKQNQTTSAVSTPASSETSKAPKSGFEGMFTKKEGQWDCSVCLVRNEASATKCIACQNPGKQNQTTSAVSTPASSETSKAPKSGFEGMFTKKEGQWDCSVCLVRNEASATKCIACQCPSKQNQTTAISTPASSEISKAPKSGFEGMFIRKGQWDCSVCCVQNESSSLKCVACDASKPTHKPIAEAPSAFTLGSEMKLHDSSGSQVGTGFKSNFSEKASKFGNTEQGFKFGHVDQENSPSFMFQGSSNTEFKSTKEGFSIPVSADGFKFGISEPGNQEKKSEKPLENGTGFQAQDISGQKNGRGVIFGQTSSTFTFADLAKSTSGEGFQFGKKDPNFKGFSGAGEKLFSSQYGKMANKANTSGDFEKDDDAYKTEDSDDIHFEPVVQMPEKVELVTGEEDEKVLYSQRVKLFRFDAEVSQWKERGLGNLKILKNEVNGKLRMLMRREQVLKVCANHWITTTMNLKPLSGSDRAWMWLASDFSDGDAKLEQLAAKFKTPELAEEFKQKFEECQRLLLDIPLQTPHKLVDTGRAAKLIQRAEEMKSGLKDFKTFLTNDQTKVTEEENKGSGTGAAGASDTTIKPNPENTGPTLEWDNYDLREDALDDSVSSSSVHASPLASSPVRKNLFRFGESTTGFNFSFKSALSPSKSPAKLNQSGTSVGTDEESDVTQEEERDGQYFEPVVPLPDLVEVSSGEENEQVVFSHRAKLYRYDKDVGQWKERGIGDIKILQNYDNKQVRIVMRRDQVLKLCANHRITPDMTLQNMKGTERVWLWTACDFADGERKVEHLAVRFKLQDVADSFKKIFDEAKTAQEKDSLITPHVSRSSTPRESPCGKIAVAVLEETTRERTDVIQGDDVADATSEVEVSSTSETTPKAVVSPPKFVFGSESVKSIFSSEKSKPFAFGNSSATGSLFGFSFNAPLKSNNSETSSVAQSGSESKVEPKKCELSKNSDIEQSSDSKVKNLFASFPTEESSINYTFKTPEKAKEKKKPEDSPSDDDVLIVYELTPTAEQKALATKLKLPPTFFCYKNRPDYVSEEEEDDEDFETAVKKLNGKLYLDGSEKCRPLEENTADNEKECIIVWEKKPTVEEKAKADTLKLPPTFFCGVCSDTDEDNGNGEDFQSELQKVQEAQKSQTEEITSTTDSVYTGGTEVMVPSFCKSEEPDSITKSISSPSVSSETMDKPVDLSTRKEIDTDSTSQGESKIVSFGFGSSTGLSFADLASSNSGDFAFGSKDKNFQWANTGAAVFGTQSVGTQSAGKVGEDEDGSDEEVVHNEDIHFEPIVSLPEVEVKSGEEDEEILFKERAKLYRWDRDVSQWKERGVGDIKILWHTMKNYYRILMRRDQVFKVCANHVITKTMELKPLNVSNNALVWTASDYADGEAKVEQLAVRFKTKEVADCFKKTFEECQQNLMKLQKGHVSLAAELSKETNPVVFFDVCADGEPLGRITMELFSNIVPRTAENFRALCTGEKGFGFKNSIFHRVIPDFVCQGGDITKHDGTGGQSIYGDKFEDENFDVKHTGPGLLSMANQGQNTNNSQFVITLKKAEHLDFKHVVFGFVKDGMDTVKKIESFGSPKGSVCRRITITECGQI
inactive: lapatinib 0.002 | pictilisib -0.001 | crizotinib -0.01 | [1] -0.009 | duvelisib -0.014 | gandotinib -0.069 | tozasertib 0.001 | doramapimod -0.002 | bafetinib -0.02 | [2] 0.06

RBM4 (UniProt Q9BWF3)
inactive: lapatinib -0.015 | pictilisib -0.01 | crizotinib 0.018 | [1] 0.183 | duvelisib -0.003 | gandotinib -0.097 | tozasertib 0.075 | doramapimod -0.109 | bafetinib -0.02 | [2] -0.069

RCAN1 (UniProt P53805)
inactive: lapatinib -0.017 | pictilisib -0.048 | crizotinib -0.127 | [1] -0.088 | duvelisib -0.012 | gandotinib 0.041 | tozasertib 0.017 | doramapimod -0.039 | bafetinib 0.123 | [2] -0.03

RPTOR (UniProt Q8N122)
Chain of UniProt Q8N122 (Q8N122 whole entry, looked up): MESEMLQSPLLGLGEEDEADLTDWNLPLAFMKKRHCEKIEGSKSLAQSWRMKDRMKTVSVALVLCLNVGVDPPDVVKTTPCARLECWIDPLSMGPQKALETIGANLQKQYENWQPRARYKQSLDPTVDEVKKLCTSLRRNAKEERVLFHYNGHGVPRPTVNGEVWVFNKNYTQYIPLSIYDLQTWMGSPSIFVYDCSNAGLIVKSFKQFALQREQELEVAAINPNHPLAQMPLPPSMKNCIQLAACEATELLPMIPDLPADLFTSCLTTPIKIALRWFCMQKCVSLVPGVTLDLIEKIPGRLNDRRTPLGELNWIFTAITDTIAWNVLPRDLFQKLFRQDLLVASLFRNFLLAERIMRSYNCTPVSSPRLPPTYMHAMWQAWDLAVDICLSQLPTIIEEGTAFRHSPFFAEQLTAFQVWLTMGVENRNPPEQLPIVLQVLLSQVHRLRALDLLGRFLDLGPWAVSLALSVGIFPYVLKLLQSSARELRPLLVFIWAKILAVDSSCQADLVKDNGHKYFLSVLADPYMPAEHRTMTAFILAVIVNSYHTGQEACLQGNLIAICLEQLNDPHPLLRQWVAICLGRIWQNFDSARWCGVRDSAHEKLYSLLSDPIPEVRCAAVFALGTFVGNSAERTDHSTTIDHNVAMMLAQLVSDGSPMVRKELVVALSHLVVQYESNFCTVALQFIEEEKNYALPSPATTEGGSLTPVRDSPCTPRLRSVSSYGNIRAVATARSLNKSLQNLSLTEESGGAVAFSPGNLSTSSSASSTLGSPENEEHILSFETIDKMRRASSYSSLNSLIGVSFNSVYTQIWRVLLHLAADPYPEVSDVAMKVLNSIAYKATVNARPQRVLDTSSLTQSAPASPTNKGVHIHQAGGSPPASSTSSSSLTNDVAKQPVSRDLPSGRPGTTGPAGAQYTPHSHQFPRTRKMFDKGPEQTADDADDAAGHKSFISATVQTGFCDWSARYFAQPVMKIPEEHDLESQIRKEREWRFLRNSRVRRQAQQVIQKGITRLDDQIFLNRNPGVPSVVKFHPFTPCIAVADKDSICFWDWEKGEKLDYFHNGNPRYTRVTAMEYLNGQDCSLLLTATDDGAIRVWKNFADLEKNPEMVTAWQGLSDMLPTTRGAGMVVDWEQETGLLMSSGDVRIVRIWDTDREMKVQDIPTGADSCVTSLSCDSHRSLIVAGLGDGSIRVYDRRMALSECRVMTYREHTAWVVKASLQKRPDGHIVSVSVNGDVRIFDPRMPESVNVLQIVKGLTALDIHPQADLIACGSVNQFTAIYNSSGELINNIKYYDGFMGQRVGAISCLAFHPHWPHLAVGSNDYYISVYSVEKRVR
inactive: lapatinib -0.001 | pictilisib -0.024 | crizotinib -0.056 | [1] -0.044 | duvelisib -0.024 | gandotinib -0.097 | tozasertib 0.019 | doramapimod 0.025 | bafetinib -0.057 | [2] 0.009

RBM45 (UniProt Q8IUH3)
Chain of UniProt Q8IUH3 (Q8IUH3 whole entry, looked up): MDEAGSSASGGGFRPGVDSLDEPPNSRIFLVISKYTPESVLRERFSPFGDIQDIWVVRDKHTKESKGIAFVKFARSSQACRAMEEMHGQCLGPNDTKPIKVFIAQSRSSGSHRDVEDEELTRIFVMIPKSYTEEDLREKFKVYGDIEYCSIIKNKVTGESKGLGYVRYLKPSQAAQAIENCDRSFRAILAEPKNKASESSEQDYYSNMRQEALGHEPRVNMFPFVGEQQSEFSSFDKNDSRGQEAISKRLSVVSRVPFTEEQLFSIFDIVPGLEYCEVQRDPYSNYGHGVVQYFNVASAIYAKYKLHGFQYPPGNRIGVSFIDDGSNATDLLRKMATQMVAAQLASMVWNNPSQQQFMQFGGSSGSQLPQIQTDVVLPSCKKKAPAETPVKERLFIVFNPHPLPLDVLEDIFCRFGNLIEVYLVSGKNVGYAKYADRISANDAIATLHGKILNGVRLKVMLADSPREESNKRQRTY
inactive: lapatinib -0.12 | crizotinib -0.094 | [1] 0.184 | gandotinib -0.1 | doramapimod 0.014 | [2] 0.077

RNASEH1 (UniProt O60930)
inactive: [1] -0.014 | gandotinib -0.174 | [2] 0.274

RALGAPB isoform 3 (UniProt Q86X10)
inactive: pictilisib -0.018 | [1] -0.04 | duvelisib -0.396 | gandotinib -0.33 | tozasertib 0.027 | bafetinib -0.255 | [2] -0.026

RAD17 (UniProt O75943)
inactive: pictilisib -0.019 | crizotinib -0.01 | [1] 0.021 | duvelisib -0.027 | gandotinib -0.194 | tozasertib 0.005 | doramapimod -0.015 | bafetinib 0 | [2] -0.055

SEMA4G isoform 2 (UniProt Q9NTN9)
inactive: crizotinib -0.084 | [1] 0.036 | duvelisib -0.294 | gandotinib 0.019 | tozasertib 0.082 | doramapimod -0.053 | [2] -0.024

RAB5IF isoform 5 (UniProt Q9BUV8)
active: [1] 0.753
inactive: lapatinib -0.043 | pictilisib -0.122 | duvelisib -0.071 | gandotinib -0.234 | tozasertib 0 | bafetinib 0.221 | [2] -0.357

RBM4 isoform 3 (UniProt Q9BWF3)
inactive: crizotinib 0.114 | doramapimod 0.016

SCNM1 (UniProt Q9BWG6)
inactive: lapatinib 0.006 | crizotinib 0.057 | [1] 0.022 | duvelisib 0.057 | gandotinib 0.015 | tozasertib -0.039 | doramapimod -0.017 | [2] -0.157

RPS6KA5 (UniProt O75582)
inactive: lapatinib -0.024 | crizotinib 0.028 | [1] 0.13 | duvelisib -0.011 | gandotinib -0.23 | tozasertib 0.106 | doramapimod -0.043 | [2] -0.032

RTTN (UniProt Q86VV8)
inactive: lapatinib 0.306 | pictilisib -0.034 | [1] -0.053 | duvelisib 0.067 | gandotinib -0.289 | tozasertib -0.07 | bafetinib -0.032 | [2] 0.203

RBBP7 (UniProt Q16576)
inactive: lapatinib 0.001 | pictilisib 0.007 | crizotinib 0.026 | duvelisib 0.02 | tozasertib 0.073 | doramapimod -0.036 | bafetinib -0.072

ROCK1 (UniProt Q13464)
inactive: lapatinib -0.003 | pictilisib -0.021 | crizotinib 0.011 | duvelisib 0.006 | gandotinib -0.04 | tozasertib 0.027 | doramapimod -0.025 | bafetinib -0.016 | [2] 0.031

RNF2 (UniProt Q99496)
active: [1] 0.484 | [2] -0.442
inactive: crizotinib 0.087 | duvelisib 0.031 | gandotinib -0.299 | tozasertib 0.021 | doramapimod -0.032

RMI2 (UniProt Q96E14)
inactive: crizotinib 0.005 | duvelisib 0.013 | tozasertib -0.068 | doramapimod -0.012

RNF24 isoform 2 (UniProt Q9Y225)
inactive: pictilisib -0.089 | crizotinib -0.074 | [1] -0.173 | gandotinib 0.117 | doramapimod -0.093 | bafetinib -0.477 | [2] 0.028

SERAC1 (UniProt Q96JX3)
inactive: pictilisib -0.018 | [1] -0.074 | duvelisib 0.145 | gandotinib 0.052 | tozasertib -0.089 | bafetinib -0.276 | [2] 0.127

S100A6 (UniProt P06703)
inactive: lapatinib 0.069 | crizotinib 0.119 | [1] 0.088 | duvelisib 0 | gandotinib 0.207 | tozasertib -0.038 | doramapimod -0.017 | [2] -0.119

RNF170 (UniProt Q96K19)
active: [2] 1.2
inactive: lapatinib -0.011 | pictilisib -0.332 | [1] -0.042 | duvelisib -0.229 | gandotinib -0.198 | bafetinib 0.024

RXRA (UniProt P19793)
inactive: lapatinib -0.045 | crizotinib -0.062 | [1] -0.041 | duvelisib 0 | gandotinib -0.047 | doramapimod 0.019 | [2] 0.126

RUFY2 isoform 1 (UniProt Q8WXA3)
active: pictilisib -0.533
inactive: crizotinib -0.015 | [1] 0.116 | gandotinib 0.072 | tozasertib 0.131 | doramapimod -0.136 | bafetinib 0.177 | [2] -0.099

ROBO2 isoform 3 (UniProt Q9HCK4)
inactive: lapatinib 0.02 | crizotinib -0.039 | doramapimod 0.019

RFWD3 (UniProt Q6PCD5)
inactive: pictilisib -0.12 | crizotinib -0.066 | [1] 0.036 | duvelisib 0.041 | gandotinib 0.004 | tozasertib -0.037 | doramapimod 0.036 | bafetinib -0.04 | [2] 0.107

RHBDD1 (UniProt Q8TEB9)
inactive: lapatinib 0.06 | pictilisib -0.216 | [1] 0.036 | gandotinib -0.118 | tozasertib -0.071 | bafetinib -0.133 | [2] -0.028

SELENOK (UniProt Q9Y6D0)
Chain of UniProt Q9Y6D0 (Q9Y6D0 whole entry, looked up): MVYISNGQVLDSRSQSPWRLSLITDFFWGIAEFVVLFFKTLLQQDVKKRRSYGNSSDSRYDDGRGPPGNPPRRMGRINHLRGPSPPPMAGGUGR
inactive: lapatinib -0.065 | pictilisib -0.048 | duvelisib 0.082 | bafetinib -0.027
active: [1] -0.543 | gandotinib 0.52 | [2] 0.542

SATB2 (UniProt Q9UPW6)
inactive: lapatinib -0.009 | crizotinib 0.009 | [1] 0.042 | duvelisib 0.03 | gandotinib -0.039 | tozasertib -0.008 | doramapimod 0.002 | [2] -0.008

RAD54L (UniProt Q92698)
inactive: lapatinib -0.029 | pictilisib 0.029 | duvelisib 0.109 | gandotinib 0.454 | bafetinib -0.185 | [2] 0.617
active: [1] -1.75

RLIM (UniProt Q9NVW2)
inactive: pictilisib -0.053 | crizotinib -0.323 | doramapimod -0.044 | bafetinib -0.193

QSER1, A0A3B3IRW6
inactive: lapatinib -0.04 | crizotinib -0.072 | duvelisib 0.005 | tozasertib -0.033 | doramapimod 0

RDH11 (UniProt Q8TC12)
active: gandotinib 0.298 | [2] 0.328
inactive: lapatinib -0.035 | crizotinib -0.034 | [1] -0.11 | duvelisib -0.011 | tozasertib 0.009 | doramapimod 0.041

RECQL4 (UniProt O94761)
active: gandotinib -0.472
inactive: pictilisib -0.032 | crizotinib -0.079 | [1] -0.039 | duvelisib 0.061 | tozasertib -0.014 | doramapimod 0.029 | bafetinib -0.099 | [2] 0.146

RNPC3 (UniProt Q96LT9)
inactive: lapatinib -0.018 | crizotinib -0.043 | [1] 0.036 | duvelisib 0.072 | gandotinib 0.016 | doramapimod -0.115 | [2] -0.115

SEC16A isoform 3 (UniProt O15027)
inactive: duvelisib 0.024

RHOU (UniProt Q7L0Q8)
inactive: lapatinib -0.05 | crizotinib -0.002 | duvelisib 0.024 | gandotinib -0.031 | tozasertib 0.113 | doramapimod 0.038 | [2] 0.056
active: [1] -0.323

From the supplement of paper PMC10849652
